About 83,000 compounds went through this panel and 20% of them were active in at least one assay; those are over-represented in the sample as a whole.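 Single-concentration screen, 48 h exposure, 96-well plates. Endpoint: percent growth. Below 10 = active.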 The source made the active and inactive calls.
Assays:
Test in all cases: NCI-60 one-dose screen, 48 h (100 = growth as untreated, 0 = no growth, -100 = all killed)
EKVX NSCLC = details: 10 µM unless noted
SN12C renal = details: 10 µM unless noted
UO-31 renal = details: 10 µM unless noted
TK-10 renal = details: 10 µM unless noted
ACHN renal = details: 10 µM unless noted
CAKI-1 renal = details: 10 µM
A498 renal = details: 10 µM unless noted
CCRF-CEM leukemia = details: 10 µM unless noted
RPMI-8226 leukemia = details: 10 µM unless noted
OVCAR-8 ovarian = details: 10 µM unless noted
OVCAR-5 ovarian = details: 10 µM unless noted
SK-OV-3 ovarian = details: 10 µM unless noted
IGROV1 ovarian = details: 10 µM unless noted
HS 578T breast = details: 10 µM unless noted
NCI/ADR-RES ovarian = details: 10 µM unless noted
OVCAR-4 ovarian = details: 10 µM unless noted
MOLT-4 leukemia = details: 10 µM unless noted
SR leukemia = details: 10 µM unless noted

Measured: growth

C=CCn1c(SCC(=O)Nc2cccc(C(=O)/C=C/c3ccccc3)c2)nc2ccccc2c1=O
active: RPMI-8226 leukemia 2.15%
inactive: EKVX NSCLC 99.3% | SN12C renal 91.1% | UO-31 renal 67.4% | TK-10 renal 116% | ACHN renal 93.9% | CAKI-1 renal 80.1% | A498 renal 92.9% | CCRF-CEM leukemia 72.1% | OVCAR-8 ovarian 83.3% | OVCAR-5 ovarian 101% | SK-OV-3 ovarian 122% | IGROV1 ovarian 87.6% | HS 578T breast 99.2% | NCI/ADR-RES ovarian 87.1%

O=c1cc(-c2ccccc2)nc2sc(-c3c[nH]c4ccc(Br)cc34)nn12
inactive: EKVX NSCLC 91.2% | SN12C renal 94.9% | UO-31 renal 79.6% | TK-10 renal 110% | ACHN renal 96.3% | CAKI-1 renal 91.4% | A498 renal 85.5% | CCRF-CEM leukemia 123% | RPMI-8226 leukemia 112% | OVCAR-8 ovarian 106% | OVCAR-5 ovarian 100% | OVCAR-4 ovarian 105% | SK-OV-3 ovarian 110% | IGROV1 ovarian 98.9% | HS 578T breast 113% | NCI/ADR-RES ovarian 101%

COc1ccc([C@@H]2[C@@H](O)C(=O)N2c2cc(OC)c(OC)c(OC)c2)cc1
inactive: EKVX NSCLC 51.2% | SN12C renal 24.6% | UO-31 renal 29.9% | TK-10 renal 74.5% | ACHN renal 26.8% | CAKI-1 renal 25.6% | CCRF-CEM leukemia 24% | RPMI-8226 leukemia 20.3% | OVCAR-5 ovarian 24.8% | OVCAR-4 ovarian 59.3% | SK-OV-3 ovarian 37.2% | IGROV1 ovarian 27.9% | HS 578T breast 10.6% | NCI/ADR-RES ovarian 13.9%
active: A498 renal -20.8% | OVCAR-8 ovarian 2.57%

C/C(=C(/c1ccc(O)cc1)c1ccc(OCCN(C)C)cc1)c1ccc(Cl)cc1
inactive: EKVX NSCLC 61.4% | SN12C renal 59.1% | UO-31 renal 50.6% | TK-10 renal 85% | ACHN renal 32.8% | CAKI-1 renal 36.2% | A498 renal 70.2% | CCRF-CEM leukemia 53% | MOLT-4 leukemia 11.9% | OVCAR-8 ovarian 62.1% | OVCAR-5 ovarian 66.6% | SK-OV-3 ovarian 83% | IGROV1 ovarian 58.1% | HS 578T breast 46.8% | NCI/ADR-RES ovarian 61.8%
active: SR leukemia -3.2% | RPMI-8226 leukemia -8.72%

Cc1ccc(NC(=O)c2cc(/C=C/C(=O)NO)cc(C(F)(F)F)c2)cc1Nc1nccc(-c2cccnc2)n1
active: SN12C renal 2.25% | CAKI-1 renal 6.2% | A498 renal -46.9% | CCRF-CEM leukemia 5.21% | MOLT-4 leukemia 5.15% | SR leukemia 4.9% | RPMI-8226 leukemia -13% | OVCAR-8 ovarian -12.2% | IGROV1 ovarian 2.46% | HS 578T breast -14.5%
inactive: EKVX NSCLC 28% | UO-31 renal 18.8% | TK-10 renal 15.2% | ACHN renal 18.5% | OVCAR-5 ovarian 17.4% | OVCAR-4 ovarian 23% | NCI/ADR-RES ovarian 87.8%

C=CCn1c(SCC(=O)Nc2cccc(C(=O)/C=C/c3cc(OC)c(OC)c(OC)c3)c2)nc2ccccc2c1=O
inactive: EKVX NSCLC 78.2% | SN12C renal 41% | UO-31 renal 49% | TK-10 renal 112% | ACHN renal 45.7% | CAKI-1 renal 44.2% | A498 renal 75.6% | OVCAR-5 ovarian 17.4% | OVCAR-4 ovarian 66.5% | SK-OV-3 ovarian 132% | IGROV1 ovarian 49.3% | HS 578T breast 82% | NCI/ADR-RES ovarian 27.1%
active: CCRF-CEM leukemia 9.12% | RPMI-8226 leukemia -9.52% | OVCAR-8 ovarian -14.7%

COCCOc1ccc(-c2csc(NC(C)=O)n2)cc1NS(=O)(=O)c1cccc2c(N(C)C)cccc12
inactive: EKVX NSCLC 85.2% | SN12C renal 79.8% | UO-31 renal 64.2% | ACHN renal 72% | CAKI-1 renal 71.3% | A498 renal 74.8% | CCRF-CEM leukemia 105% | RPMI-8226 leukemia 69.6% | OVCAR-8 ovarian 97.6% | OVCAR-5 ovarian 105% | OVCAR-4 ovarian 86.8% | SK-OV-3 ovarian 119% | IGROV1 ovarian 77.1% | HS 578T breast 88% | NCI/ADR-RES ovarian 84.4%
active: TK-10 renal -21.2%

COc1ccc(/C(C)=C(\c2ccc(Cl)cc2)c2ccc(OCCN)cc2)cc1
inactive: EKVX NSCLC 87.2% | SN12C renal 78.3% | UO-31 renal 60.8% | TK-10 renal 119% | ACHN renal 84.9% | CAKI-1 renal 67.3% | A498 renal 90.1% | CCRF-CEM leukemia 66.1% | RPMI-8226 leukemia 67.1% | OVCAR-8 ovarian 88.7% | OVCAR-5 ovarian 83.8% | OVCAR-4 ovarian 90.3% | SK-OV-3 ovarian 131% | IGROV1 ovarian 77.8% | HS 578T breast 89% | NCI/ADR-RES ovarian 89.1%

COc1ccc([C@H]2[C@H](O)C(=O)N2c2cc(OC)c(OC)c(OC)c2)cc1Cl
inactive: EKVX NSCLC 50.1% | SN12C renal 22.2% | UO-31 renal 32.8% | TK-10 renal 85.4% | ACHN renal 26.6% | CAKI-1 renal 30.6% | CCRF-CEM leukemia 16.4% | RPMI-8226 leukemia 19% | OVCAR-5 ovarian 30.3% | SK-OV-3 ovarian 27.3% | IGROV1 ovarian 22.8% | HS 578T breast 13.6%
active: A498 renal -17% | OVCAR-8 ovarian -12.7% | NCI/ADR-RES ovarian -10.6%

COc1ccc(NC(=O)[C@H](C)NC(=O)OC(C)(C)C)cc1C(=O)Nc1cccc(-c2cc(=O)c3c(OC)c(OC)c(OC)cc3o2)c1
active: EKVX NSCLC 3.7% | SN12C renal 2.23% | TK-10 renal -3.36% | A498 renal -53.3% | CCRF-CEM leukemia 3.69% | MOLT-4 leukemia 7.83% | SR leukemia 8.47% | RPMI-8226 leukemia -39.4% | OVCAR-8 ovarian -27.5% | OVCAR-5 ovarian 3.94% | SK-OV-3 ovarian -17.8% | HS 578T breast -9.5%
inactive: UO-31 renal 16.8% | ACHN renal 10.3% | CAKI-1 renal 17.4% | OVCAR-4 ovarian 21.3% | IGROV1 ovarian 11.5% | NCI/ADR-RES ovarian 61.4%

CS(=O)(=O)c1nccc(-c2c(-c3ccc(F)c(OCc4ccc(F)cc4)c3)nc3sccn23)n1
inactive: EKVX NSCLC 28.4% | SN12C renal 86.2% | UO-31 renal 80.1% | TK-10 renal 105% | ACHN renal 91.3% | CAKI-1 renal 81.5% | A498 renal 76.6% | CCRF-CEM leukemia 79.4% | RPMI-8226 leukemia 38.8% | OVCAR-8 ovarian 92.1% | OVCAR-5 ovarian 97% | OVCAR-4 ovarian 99.1% | SK-OV-3 ovarian 110% | IGROV1 ovarian 82.1% | HS 578T breast 85.4% | NCI/ADR-RES ovarian 98%

COCCOc1ccc(-c2csc(NC(=O)CN3CCN(CCO)CC3)n2)cc1NS(=O)(=O)c1cccc2c(N(C)C)cccc12
inactive: EKVX NSCLC 80.5% | SN12C renal 81.1% | UO-31 renal 65.3% | TK-10 renal 107% | ACHN renal 85.8% | CAKI-1 renal 92% | A498 renal 79.4% | CCRF-CEM leukemia 46.3% | RPMI-8226 leukemia 54.6% | OVCAR-8 ovarian 81.2% | OVCAR-5 ovarian 94.2% | OVCAR-4 ovarian 96% | SK-OV-3 ovarian 92.9% | IGROV1 ovarian 82.9% | HS 578T breast 70.1% | NCI/ADR-RES ovarian 97.2%

COc1ccc2c(c1)c(-c1nn3c(=O)cc(-c4ccccc4)nc3s1)cn2C
inactive: EKVX NSCLC 85.3% | SN12C renal 45.2% | UO-31 renal 38.1% | TK-10 renal 64.1% | ACHN renal 44.3% | CAKI-1 renal 46.6% | CCRF-CEM leukemia 34.7% | RPMI-8226 leukemia 57.5% | OVCAR-8 ovarian 51% | OVCAR-5 ovarian 66% | OVCAR-4 ovarian 67.4% | SK-OV-3 ovarian 49.6% | IGROV1 ovarian 54.3% | HS 578T breast 27% | NCI/ADR-RES ovarian 27.8%
active: A498 renal 4.32%

Cc1ccccc1/C=C/c1nn2c(-c3ccoc3C)nnc2s1
inactive: EKVX NSCLC 100% | SN12C renal 101% | UO-31 renal 85.4% | TK-10 renal 95.5% | ACHN renal 102% | CAKI-1 renal 89.8% | A498 renal 89.5% | CCRF-CEM leukemia 108% | RPMI-8226 leukemia 91.4% | OVCAR-8 ovarian 97.1% | OVCAR-5 ovarian 100% | OVCAR-4 ovarian 99.6% | SK-OV-3 ovarian 118% | IGROV1 ovarian 107% | HS 578T breast 111% | NCI/ADR-RES ovarian 93.7%

CS(=O)c1nccc(-c2c(-c3ccc(F)c(OCCc4ccccc4)c3)nc3sccn23)n1 (stereo unspecified)
inactive: EKVX NSCLC 99.9% | SN12C renal 93.7% | UO-31 renal 52.7% | TK-10 renal 105% | ACHN renal 72.8% | CAKI-1 renal 84.8% | A498 renal 92.6% | CCRF-CEM leukemia 49.8% | RPMI-8226 leukemia 55.8% | OVCAR-8 ovarian 93% | OVCAR-5 ovarian 111% | OVCAR-4 ovarian 102% | SK-OV-3 ovarian 102% | IGROV1 ovarian 17.7% | HS 578T breast 99.8% | NCI/ADR-RES ovarian 108%

COc1cnc2c(c1)C(=O)c1c-2n(CCCNCC2CC2)c(=O)c2cc(F)ccc12
active: SN12C renal 0.563% | UO-31 renal -81.7% | TK-10 renal -32.9% | ACHN renal -62% | CAKI-1 renal -27.2% | A498 renal -31% | CCRF-CEM leukemia -2.04% | RPMI-8226 leukemia -38.5% | OVCAR-8 ovarian -61.6% | OVCAR-5 ovarian -6.47% | OVCAR-4 ovarian -4.75% | SK-OV-3 ovarian -38% | NCI/ADR-RES ovarian 5.01%
inactive: EKVX NSCLC 13.3% | IGROV1 ovarian 10.3% | HS 578T breast 26.1%

C=CCn1c(SCC(=O)Nc2cccc(C(=O)/C=C/c3ccc(OC)c(OC)c3)c2)nc2ccccc2c1=O
inactive: EKVX NSCLC 100% | SN12C renal 96.8% | UO-31 renal 74.6% | TK-10 renal 116% | ACHN renal 92.2% | CAKI-1 renal 75.7% | A498 renal 89.3% | CCRF-CEM leukemia 78.5% | RPMI-8226 leukemia 38.7% | OVCAR-8 ovarian 89.5% | OVCAR-5 ovarian 96.1% | OVCAR-4 ovarian 87.6% | SK-OV-3 ovarian 108% | IGROV1 ovarian 90.5% | HS 578T breast 88.9% | NCI/ADR-RES ovarian 91.8%

CNC(=O)c1cc(Oc2ccc3nc(NC(=O)c4cccc(C(F)(F)F)c4)sc3c2)ccn1
inactive: EKVX NSCLC 101% | SN12C renal 96% | UO-31 renal 99.1% | TK-10 renal 116% | ACHN renal 102% | CAKI-1 renal 93.6% | A498 renal 87.3% | CCRF-CEM leukemia 109% | MOLT-4 leukemia 107% | SR leukemia 111% | RPMI-8226 leukemia 112% | OVCAR-8 ovarian 106% | OVCAR-5 ovarian 97.7% | SK-OV-3 ovarian 111% | IGROV1 ovarian 107% | HS 578T breast 102% | NCI/ADR-RES ovarian 101%
